Records with an inconclusive call do not appear. A call without a number means that no potency is given here. Active and inactive are the calls of the source. Calls follow the shape of the dose curve; as a rule, active = well fitted cell-killing curve with a large enough effect; inconclusive = small, poorly fitted or top-dose-only effect; inactive = flat fitted curve, though single readings scatter.
Potency is read from the fitted curve at half-maximal effect.

This experiment in a line: Cellular viability qHTS for adrenocortical cancer (ACC) cell line NCI-H295R (AID 1963990). Also: nearly all actives have a fitted effect of over 60% in size. The conditions noted are these: CellTiter-Glo ATP luminescence, 48 h; series mostly up to 46.1 µM. The method in brief:
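Luminescent ATP read-out (CellTiter-Glo, 20 min RT) after 48 h drug exposure of NCI-H295R cells; a titration up to 46 uM final. Data normalized to doxorubicin (100% inhibition) and DMSO (0%); 4-parameter fit gives IC50, max response.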
Background: qHTS replaces the single test concentration by a dilution series.
For `O=C(O)P(=O)(O)O`, the Potency result was “inactive”. With `Cc1ccc(NC(=O)Nc2cc(C(F)(F)F)ccc2F)cc1Nc1ccc2c(c1)NC(=O)/C2=C\c1ccc[nH]1` the figure was 25.1 µM (active); with `COC(=O)c1cc(Cl)ccc1NS(=O)(=O)C(F)(F)F`, “inactive”; with `Brc1ccccc1-c1ccccc1`, “inactive”. With `O=C(CCCCC(=O)Nc1c(I)cc(I)c(C(=O)O)c1I)Nc1c(I)cc(I)c(C(=O)O)c1I` the entry was “inactive”; with `CCN1CCC[C@H]1CNC(=O)c1c(O)c(Cl)cc(Cl)c1OC`, “inactive”; with `C=CCN1C[C@H](C(=O)N(CCCN(C)C)C(=O)NCC)C[C@@H]2c3cccc4[nH]cc(c34)C[C@H]21`, “inactive”.

`OC[C@]1(O)OC[C@@H](O)[C@H](O)[C@@H]1O`: the Potency result was “inactive”. Regarding `NC(=O)N[C@@H](CCC(=O)O)C(=O)O`, the Potency result is “inactive”.

For `Oc1c(Br)cc(Br)c2cccnc12`, the Potency was 1.64 µM (active). With `OC[C@H]1O[C@@H](Oc2ccc(O)cc2)[C@H](O)[C@@H](O)[C@@H]1O` the entry was “inactive”. On to `CC1CCc2cc(F)cc3c(=O)c(C(=O)O)cn1c23` (configuration not stated), for which the Potency entry was “inactive”.

As to `CC(C)(Oc1ccc(Cl)cc1)C(=O)O`, the Potency result was “inactive”. For `C[C@@H]1CCN(C(=O)N2CCCC2)C[C@@H]1N(C)c1ncnc2[nH]ccc12`, the Potency result was “inactive”. With `CCCCCCCCCCCCCCC[C@H](O)[C@@H](N)CO` the entry was “inactive”; with `O=C(O)Cc1ccc2c(c1)C(=O)c1ccccc1CO2`, “inactive”. The same measure for `O=C(O)CCc1nc2ccccc2[nH]1`: “inactive”; for `CCN(CC)C(=O)C1CN2CCc3cc(OC)c(OC)cc3C2CC1OC(C)=O` (configuration not stated): “inactive”; for `CCOC(=O)c1ccc(O)cc1`: “inactive”. As for `CCOC(N)=O`, the Potency entry is “inactive”. Take `NC(=O)CC[C@@H]1NC(=O)[C@H](Cc2ccccc2)NC(=O)[C@H](Cc2ccc(O)cc2)NC(=O)CCSSC[C@@H](C(=O)N2CCC[C@H]2C(=O)N[C@@H](CCCN=C(N)N)C(=O)NCC(N)=O)NC(=O)[C@H](CC(N)=O)NC1=O`: the Potency result was “inactive”.

In the case of `O=c1[nH]c(=O)n([C@H]2O[C@H](CO)[C@@H](O)[C@@H]2O)cc1/C=C\Br`, the Potency entry is “inactive”.
